About 370 (0.13%) of roughly 290,000 compounds were called active. This is one part of a sample in which actives are shown more often than they occur. Results with a measured potency or affinity are listed apart. Unmarked numbers belong to inactive results.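 Rule for the calls: active = spots per cell inhibited over 60%, with over 100 cells counted and total cytoplasm intensity under 500,000; inconclusive = wells with under 100 cells, flagged as likely toxic; inactive = the rest.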

The term inhibition denotes the drop in the measured response relative to a control, in per cent.

The target of the test is G-protein coupled receptor 55 (Homo sapiens) (UniProt Q9Y2T6). In words: inhibition of LPI-stimulated GPR55 beta-arrestin translocation – imaging, U2OS, beta-arrestin-GFP, LPI agonist, primary screen (AID 2013).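 Note: U2OS cells stably carrying GPR55 and arrestin-GFP stimulated by 5 µM LPI near EC80; imaged beta-arrestin-GFP aggregate spots per cell after agonist stimulation; plate controls were LPI-stimulated DMSO wells for no effect and DMSO wells without LPI for full effect.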 To be noted: LPI antagonism, at 10 µM, stronger effect = higher value.
G-protein coupled receptor 55 (Homo sapiens), sequence (Q9Y2T6 whole entry, looked up): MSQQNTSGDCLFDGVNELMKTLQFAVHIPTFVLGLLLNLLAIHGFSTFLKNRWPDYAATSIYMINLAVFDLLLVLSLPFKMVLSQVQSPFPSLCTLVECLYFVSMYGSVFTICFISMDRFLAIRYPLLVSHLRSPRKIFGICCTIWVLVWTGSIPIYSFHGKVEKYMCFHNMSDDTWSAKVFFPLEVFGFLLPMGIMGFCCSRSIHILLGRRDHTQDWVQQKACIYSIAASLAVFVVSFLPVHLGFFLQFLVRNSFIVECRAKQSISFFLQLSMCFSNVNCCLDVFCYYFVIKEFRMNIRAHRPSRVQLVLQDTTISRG
On to `Cc1ccccc1Cn1c(=N)n(CC(=O)c2ccc([N+](=O)[O-])cc2)c2ccccc21`, for which the inhibition was 11%. Next, `Cc1nn(C(C)(C)C)c(OC(=O)c2ccco2)c1Sc1ccccc1`: 7%; `Cc1nc(N2CCN(S(=O)(=O)c3ccccc3)CC2)c2c3c(sc2n1)CC(C)CC3` (stereo not given): 14.2%; `Clc1nc(CN2CCOCC2)nc2sc3c(c12)CCC3`: 19%. Under `CC(NCC(O)COCc1ccc(Cl)cc1)c1ccccc1` (stereo not given) stands 0.4%; under `Oc1ccc(Nc2nc(-c3ccccc3F)nc3ccccc23)cc1`, 7.7%.

For `O=C(NCc1ccccn1)c1ccc(CNS(=O)(=O)c2cccc(C(F)(F)F)c2)cc1`, the inhibition was 3.1%. Consider `Cc1ccc(N(CC(=O)NCCc2ccc(F)cc2)S(=O)(=O)c2ccc(Cl)c([N+](=O)[O-])c2)c(C)c1`, for which the inhibition was 65.4% (active). For the compound `O=C(COC(=O)C1CC2C=CC1C2)Nc1cccc(S(=O)(=O)N2CCOCC2)c1` (stereo not given), the inhibition is -10.4%. In the case of `O=C(c1cc(C2CC2)nc2ccc(Br)cc12)N1N=C(C(F)F)CC1(O)C(F)F` (stereo not given), the inhibition was 9.1%.

Take `CCOC(=O)CC1C(=O)NCCN1S(=O)(=O)c1ccc(C)cc1` (stereo not given): the inhibition is 6.6%. Regarding `COc1ccc(/C=C2\SC(=O)N(CC(=O)NC3C=CS(=O)(=O)C3)C2=O)cc1` (stereo not given), the inhibition was 14.8%.

As for `Cc1ccc(-c2csc3ncnc(Oc4cccc5ccc(C)nc45)c23)cc1`, the inhibition is 3.8%. Under `CC1CCN(C(=O)c2ccc([N+](=O)[O-])o2)CC1` stands 5.5%; under `CCOc1ccccc1NC(=O)NC1(C(=O)NCc2cccnc2)CCCCC1`, 3.3%; under `CCN(Cc1ccccc1)S(=O)(=O)c1ccc(F)cc1`, 15.1%.

`Cc1cccc(NC(=O)C2CC(O)CN2C(=O)Oc2ccccc2)c1` (stereo not given): the inhibition is 2.6%. Under `COc1ccc(C2c3sc(=O)[nH]c3SC3C4CCC(C4)C23)cc1` (stereo not given) stands 39.7%; under `CCN(CC)S(=O)(=O)c1ccc(N2CCOCC2)c(NC(=O)COc2ccccc2C#N)c1`, -13.6%; under `CCOC(=O)C1=NN(N=O)C2(CC(=O)N(c3cc(C)cc(C)c3)C2=O)C1` (stereo not given), 8.8%. `COCCn1nnnc1CN1C2CCCC1CC(NC(C)=O)C2` (stereo not given): the inhibition was 0.2%. Take `COc1cccc(N2CCN(c3ncnc4c3[nH]c3ccc(F)cc34)CC2C)c1` (stereo not given): the inhibition was 91.8% (active).

As for `CC(C)NC(=O)CN(CCc1ccccc1)S(C)(=O)=O`, the inhibition is 18.2%.

`Cc1sc2nc(CC(=O)NN)[nH]c(=O)c2c1C`: the inhibition was 6.8%.

On to `CN(NC(=O)CN1C(=O)c2ccccc2C1=O)C1=NS(=O)(=O)c2ccccc21`, for which the inhibition is -1.6%.

The values are drawn from PubChem BioAssay AID2013 (Sanford-Burnham Center for Chemical Genomics, 2009).
